Results filed as inconclusive are left out. Activity calls are given as the source filed them. Unless noted, calls come from the whole dose curve; as a rule, active = well fitted curve in the direction sought with a large enough effect; inconclusive = small, poorly fitted or top-dose-only effect, or another doubt; inactive = no such curve, though single readings can be large; an effect the other way counts as inactive or inconclusive.
Columns and labels:
[1] = system: Zika virus NS2B-NS3 protease (linked construct); test: Primary screen NINDS Rhodamine qHTS for Zika virus inhibitors (AID 1347160)
How it was run: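 Percent inhibition, normalized to uninhibited and enzyme-free controls, is fitted to a 4-parameter Hill equation. Fluorescence change comes from a 15-min cleavage of 1.5 microM bis-peptide Rhodamine110 substrate by 25 nM linked NS2B-NS3 at room temperature.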

[2] = OV-KATE Cancer Cell Toxicity qHTS against the NCATS CANVASS Library (AID 1347345)
How it was run: (§1)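 Step one: seed 1000 cells per well. Step two: incubate 4 h. Step three: add test compounds in 11 concentrations. Step four: culture 72 h, then add CellTiter-Glo and record luminescence after 15min.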

[3] = HPAF-II Cancer Cell Toxicity qHTS against the NCATS CANVASS Library (AID 1347346)
How it was run: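 Luminescence from CellTiter-Glo, added after 72 h compound exposure and a 15 min room-temperature incubation, served as the viability readout. HPAF-II cells (1000/well) received an 11-point concentration series.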

[4] = UWB1.289 Cancer Cell Toxicity qHTS against the NCATS CANVASS Library (AID 1347347)
How it was run: as §1

[5] = OV-SAHO Cancer Cell Toxicity qHTS against the NCATS CANVASS Library (AID 1347348)
How it was run: as §1

[6] = Panc-1005 Cancer Cell Toxicity qHTS against the NCATS CANVASS Library (AID 1347349)
How it was run: as §1

[7] = SW1088 Cancer Cell Toxicity qHTS against the NCATS CANVASS Library (AID 1347350)
How it was run: as §1

[8] = COV-362 Cancer Cell Toxicity qHTS against the NCATS CANVASS Library (AID 1347352)
How it was run: (§2)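 Luminescent ATP read-out (CellTiter-Glo, 15min at room temperature) measures survival after cells face an 11-point compound series for 72 hours at 37 degrees C/5% CO2.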

[9] = A2780 Cisplatin Sensitive Ovarian Cancer Cell Toxicity qHTS against the NCATS CANVASS Library (AID 1347353)
How it was run: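 Luminescent ATP content (ATPLite, 10 min at room temperature) served as the read-out after cells had been exposed to compounds for 72 hours at 37 °C. Dosing followed an 11-point concentration series.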

[10] = UWB1.289-WTBRCA1 Cancer Cell Toxicity qHTS against the NCATS CANVASS Library (AID 1347354)
How it was run: as §2

[11] = HPAF-II 24hr Apoptosis Induction qHTS against the NCATS CANVASS Library (AID 1347356)
How it was run: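 Luminescent caspase-3/7 signal (DEVD substrate, Caspase-Glo) served as read-out, taken 15 min after reagent addition to HPAF-II cells exposed 24 h to compounds.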

[12] = HEK293 18hr Apoptosis Induction qHTS against the NCATS CANVASS Library (AID 1347357)
How it was run: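 Natural products applied to HEK293 for 18 hr; Caspase-Glo 3/7 readout.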

[13] = HEK293 24hr Apoptosis Induction qHTS against the NCATS CANVASS Library (AID 1347359)
How it was run: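 HEK293 cells, 500 per well, exposed to an 11-point compound series for 24 hours at 37 degrees C. Caspase 3/7 activity read by Caspase-Glo luminescence (DEVD substrate) after 15 min at room temperature.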

[14] = system: NAD(P)H diaphorase (Clostridium kluyveri); test: Diaphorse counterscreen qHTS: Assay Interference Panel against the NCATS CANVASS Library (AID 1347362)
How it was run: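 Clostridium kluyveri diaphorase in PBS + 0.01% Tween-20 preincubated 15 min with compounds. Resazurin and NADH then added for 5 min at room temperature in the dark; resorufin fluorescence read (ex 525, em 598).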

[15] = target: Luciferin 4-monooxygenase (Photinus pyralis) (UniProt P08659); test: Firefly luciferase counterscreen qHTS: Assay Interference Panel against the NCATS CANVASS Library (AID 1347363)
How it was run: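 Purified P. pyralis luciferase (0.04 ug/mL, 4x reagent) added to Tris-acetate buffer with 0.013 mM D-luciferin, 0.013 mM ATP and 13.3 mM Mg-acetate; compounds preincubated 15 min, then luminescence read after 5 min, RT.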

[16] = SDT Cancer Cell Toxicity qHTS against the NCATS CANVASS Library (AID 1347365)
How it was run: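 qHTS, SDT dog glioma line, 500 cells/well; cpds 11 pts; 72 hr, 37C, 5% CO2; CellTiterGlo ATP luminescence.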

[17] = KB-3-1 Cancer Cell Toxicity qHTS against the NCATS CANVASS Library (AID 1347366)
How it was run: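 Cytotoxicity toward KB-3-1 cells (500/well, DMEM + 10% FBS) was scored by CellTiter-Glo luminescence following 72 hr exposure at 37C, with bortezomib titrated as control.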

[18] = G06 Cancer Cell Toxicity qHTS against the NCATS CANVASS Library (AID 1347368)
How it was run: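 Dog G06 glioma line, 500 cells/well; cpds pin-transferred, 11-pt; 72 hr, 37C/5% CO2; CellTiterGlo luminescence (ATP) endpoint.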

[19] = MCF7 Cancer Cell Toxicity qHTS against the NCATS CANVASS Library (AID 1347369)
How it was run: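 This 72 hr qHTS scored MCF7 viability by CellTiterGlo luminescence, with 500 cells/well; bortezomib titration ran as control.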

[20] = qHTS for ATAD5 Antagonist screened against the NCATS CANVASS Library (AID 1347370)
How it was run: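 HEK293T cells with stably integrated ATAD5-luciferase reporter, 2000/well, 5 h attachment; compounds plus 10 µM 5-fluorouridine, 16 h at 37 °C. Luciferase luminescence read, with CellTiter-Fluor viability read first.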

[21] = J3T Cancer Cell Toxicity qHTS against the NCATS CANVASS Library (AID 1347371)
How it was run: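 Cells plated at 500 per well, compounds pin-transferred, plates incubated 72 hr at 37C, then CellTiterGlo added and luminescence read to measure ATP content.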

[22] = target: Nuclear receptor subfamily 1 group I member 3 (Homo sapiens) (UniProt Q14994); test: qHTS for Constitutive Androstane Receptor (CAR) Antagonist screened against the NCATS CANVASS Library (AID 1347372)
How it was run: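 HepG2 cells stably carrying hCAR and CYP2B6-2.2kb luciferase reporter, 2500 cells/well, compound with 50 nM CITCO agonist for 24hr at 37C. ONE-Glo luminescence measured CAR activity; CellTiter-Fluor read viability.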

[23] = target: Nuclear receptor subfamily 1 group I member 3 (Homo sapiens) (UniProt Q14994); test: qHTS for Constitutive Androstane Receptor (CAR) Agonist screened against the NCATS CANVASS Library (AID 1347373)
How it was run: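 HepG2-hCAR-CYP2B6 cells, 2500/well, attached 4hr; cpd + PK11195 1.5uM final; 24hr 37C 5% CO2. CellTiter-Fluor viability read, then ONE-Glo luminescence for CAR activation.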

[24] = qHTS for Hypoxia signaling pathway (HIF-1) antagonists against the NCATS CANVASS Library (AID 1347374)
How it was run: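 HRE-bla ME-180 cells in medium with 0.5% dialyzed FBS received compounds (11-point series) plus CoCl2 (60 uM addition stock) for 17 hrs at 37C. Beta-lactamase activity read with CCF4 (405 nm ex, 460/530 nm em); CellTiter-Glo viability measured in same wells.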

[25] = qHTS for Inflammasome Signaling Inhibitors: IL-1-beta AlphaLISA screen against the NCATS CANVASS Library (AID 1347379)
How it was run: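 THP-1 cells pretreated 1 hr with compound (up to 57.5 uM final), then stimulated with LPS (250 ng/mL final) and ATP (1.25 mM final). Secreted IL-1B measured by AlphaLISA after 16 hr; glyburide as positive control.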

[26] = Inflammasome Signaling qHTS Counterscreen: IL-1-beta AlphaLISA counterscreen against the NCATS CANVASS Library (AID 1347381)
How it was run: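 Cell-free interference check: compounds added to medium spiked with 4 pg purified IL-1β. Anti-IL-1β acceptor beads (6 ug/mL) with 0.6 nM biotinylated antibody added for 1 h at RT, then streptavidin donor beads (24 ug/mL) for 30 min in the dark. AlphaLISA read at 680/615 nm.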

[27] = Cytotoxicity qHTS for assessment of Hepg2 cells membrane integrity screened against the NCATS CANVASS Library (AID 1347387)
How it was run: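 qHTS, 11-pt conc. series, 0.59 nM - 46 uM final; HepG2 2000 cells/well, overnight attachment; 5 hr compound exposure 37C/5% CO2; CytoTox-ONE, 10 min RT; fluorescence ex560/em590 = LDH from damaged membranes.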

[28] = qHTS for Activators of p53 Stress Response Pathway screened against the NCATS CANVASS Library (AID 1347388)
How it was run: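 p53RE-bla HCT-116 cells (4000/well) were pre-incubated for 5 h, then treated with compound (11 points) for 16 h at 37C. After 2 h with CCF4, the 460/530 nm ratio gave reporter activation; CellTiter-Glo measured viability.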

[29] = qHTS assay for small molecule disruptors of mitochondrial membrane potential screened against the NCATS CANVASS Library (AID 1347389)
How it was run: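 HepG2, 2,000 cells/well, attached overnight; compound 1 hr, 37C, 5% CO2; Mito-MPS dye 30 min, 37C; fluorescence 535 nm (monomer) and 590 nm (aggregate); decreased 590/535 ratio = depolarization.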

[30] = Secretion counterscreen for inhibitors of the SERCaMP assay screened against the NCATS CANVASS Library (AID 1347390)
How it was run: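 Natural products are titrated in an 11-point series up to 77 uM onto SH-SY5Y-GLuc STOP cells for 20 h. Secreted reporter activity is measured as coelenterazine-driven luminescence, with Brefeldin A on each plate.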

[31] = qHTS for activators of Nrf2/ARE signaling pathway screened against the NCATS CANVASS Library (AID 1347391)
How it was run: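 Plate ARE-bla HepG2 cells at 2000/well and let them settle 5 h. Pin-transfer compounds in DMSO, incubate 16 h at 37C. Load CCF4 for 2 h at room temperature and read blue/green fluorescence.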

[32] = qHTS for activators of dead-cell proteases activity screened against the NCATS CANVASS Library (AID 1347392)
How it was run: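 HepG2 cells, 2000/well, attached 18 h at 37C, then exposed to compounds (11-point qHTS) for 5 h. Dead-cell protease release read as luminescence from cell-impermeant AAF-aminoluciferin substrate after 15 min at room temperature.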

[33] = qHTS for inhibitors of ER calcium dysfunction: SERCaMP assay screened against the NCATS CANVASS Library (AID 1347393)
How it was run: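 SH-SY5Y GLuc-SERCaMP, 1000 cells/well, 4 h attach; cpd 16 h, 37C/5% CO2; thapsigargin (added as 6x 600 nM) 4 h; coelenterazine; luminescence. Reduced reporter release = ER Ca stabilization.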

[34] = Vero-766 cells viability qHTS against the NCATS CANVASS Library: Counterscreen for Zika virus inhibition assay (AID 1347394)
How it was run: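 Counterscreen for toxicity: Vero 766 cells exposed 72 h to an 11-point compound series, viability by CellTiter-Glo.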

[35] = qHTS for inhibitors of Wild type Zika virus screened against the NCATS CANVASS Library (AID 1347396)
How it was run: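 Using ATP-based luminescence (CellTiter Glo), this screen scores rescue of Vero 766 cells from wild-type Zika killing at 72 h post-infection. Compounds are tested in a concentration series.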

[36] = qHTS for inhibitors of Rabies Virus screened against the NCATS CANVASS Library (AID 1347402; calls by dose curve)

Measured: Potency

Chain of Nuclear receptor subfamily 1 group I member 3 (Homo sapiens) (Q14994 whole entry, looked up): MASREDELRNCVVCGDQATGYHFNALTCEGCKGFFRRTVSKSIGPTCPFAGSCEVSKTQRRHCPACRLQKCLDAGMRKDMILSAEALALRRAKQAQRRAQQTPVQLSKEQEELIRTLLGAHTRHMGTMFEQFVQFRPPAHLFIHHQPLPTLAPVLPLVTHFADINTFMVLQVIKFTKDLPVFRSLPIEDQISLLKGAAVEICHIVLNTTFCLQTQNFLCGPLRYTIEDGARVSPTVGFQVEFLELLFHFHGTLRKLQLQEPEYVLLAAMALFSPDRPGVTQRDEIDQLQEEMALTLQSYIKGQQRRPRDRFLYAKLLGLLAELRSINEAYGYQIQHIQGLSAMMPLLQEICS
Chain of Luciferin 4-monooxygenase (Photinus pyralis) (P08659 whole entry, looked up): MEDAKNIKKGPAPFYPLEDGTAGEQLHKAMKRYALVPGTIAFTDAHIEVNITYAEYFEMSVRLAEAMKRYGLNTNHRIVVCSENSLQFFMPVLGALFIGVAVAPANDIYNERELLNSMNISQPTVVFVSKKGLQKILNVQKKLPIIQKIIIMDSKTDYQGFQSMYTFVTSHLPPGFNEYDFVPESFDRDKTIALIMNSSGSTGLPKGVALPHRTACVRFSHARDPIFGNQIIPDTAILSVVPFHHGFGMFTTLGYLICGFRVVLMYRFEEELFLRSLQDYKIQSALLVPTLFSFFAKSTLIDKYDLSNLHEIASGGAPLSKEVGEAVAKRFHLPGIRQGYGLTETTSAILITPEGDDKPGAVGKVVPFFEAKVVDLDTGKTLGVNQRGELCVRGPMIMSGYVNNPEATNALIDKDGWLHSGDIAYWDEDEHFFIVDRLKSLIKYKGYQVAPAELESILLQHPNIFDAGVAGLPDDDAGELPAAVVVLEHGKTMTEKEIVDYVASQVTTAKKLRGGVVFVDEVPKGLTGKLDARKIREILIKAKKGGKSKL

CO[C@@H](/C=C/CC/C=C/C(=O)O)[C@@H](O)[C@H](C)[C@@H](O)/C(C)=C/[C@H](C)C(=O)CCCC1CC(=O)NC(=O)C1
inactive: all assays above
